Experimental findings from PubChem BioAssay are described below.

One test addresses Albumin (Bos taurus) (UniProt P02769). Kind of test: bovine serum albumin binders on microarray, profiling panel, artefact control for SMM control protein annotation, biochemical, small-molecule microarray, Alexa647 label, 635/667 nm fluorescence (AID 1118).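 Also: score merges 667 nm emission intensity and signal-to-noise per printed compound spot.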 The note with it: BSA-A647 binding, fluorescence 635 nm, higher = more signal.
Test [1] can be described thus: small-molecule microarray binders of probe aXIP, primary screen, biochemical, NeuroSMM set, 635/667 nm fluorescence (AID 1119).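 Also: probe is the protein aXip251-270 applied at 1 µg/mL to compound-printed slides; binding of probe to printed compounds measured as 667 nm fluorescence plus signal to noise.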 The note with it: higher = more signal, called active from +8 up or from −8 down.
Test [2] in a line: small-molecule binders of probe aNOTCH3, primary screen, biochemical, small-molecule microarray, 635/667 nm fluorescence (AID 1120).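 Also: probe is a biotin-tagged antibody raised against NOTCH3 rather than NOTCH3 protein; score merges spot fluorescence near 667 nm with spot signal to noise.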 The note with it: higher = more signal.
The nature of test [3]: small-molecule binders of probe aNOTCH2, primary screen, biochemical, small-molecule microarray, 635/667 nm fluorescence (AID 1121).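 Also: score merges feature fluorescence read at 667 nm with its signal to noise.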 The settings on record: higher = more signal.
The target of test [4] is Carbonic anhydrase 2 (Homo sapiens) (UniProt P00918). Briefly: CAII small-molecule binders, profiling panel, biochemical, small-molecule microarray, Alexa647-labelled CAII (AID 1122). The settings on record: CAII-A647 binding fluorescence, higher = more signal.
Test [5] in a line: COS7 lysate on small-molecule microarray, probe aHis, 635 nm (AID 1123).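 Also: z-score combines 667nm fluorescence intensity with signal-to-noise per printed compound spot.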 The note with it: COS7 cell lysate, fluorescence, higher = more signal.
Test [6] in a line: compound binding in COS7 lysate, probe aLAP1, primary screen, cell lysate, small-molecule microarray (AID 1124).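 Also: lysate comes from COS7 cells expressing LAP1 and is applied at 0.3 µg/mL; score merges spot fluorescence near 667 nm with signal-to-noise over triplicate slides.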 The note with it: probe aLAP1, fluorescence, higher = more signal.
Another test deals with Sam68 (KHDRBS1). Kind of test: Sam68 small-molecule binders, primary screen, biochemical, small-molecule microarray, 635 nm fluorescence (AID 1125).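 Also: score merges 667 nm channel intensity with signal to noise over triplicate slides.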 The settings on record: small-molecule microarray binding, higher = more signal.
The subject of test [7] is Chordin-like protein 2 (CHRDL2). Briefly: CHRDL2 small-molecule binders, primary screen, biochemical, small-molecule microarray, 635 nm fluorescence (AID 1126).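 Also: printed compound slides probed with Chrdl2 protein at 4 µg/mL for 1 h at 4 C; score merges 667 nm emission intensity with signal to noise over three replicate slides.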 The note with it: small-molecule microarray binding, fluorescence 635 nm; higher = more signal.
In test [8] the target is Concanavalin-A (Canavalia ensiformis) (UniProt P02866). Briefly: ConA small-molecule binders, primary screen, artefact control for SMM control protein annotation, biochemical, small-molecule microarray, Alexa647 label, 635 nm (AID 1127).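 Also: z combines 667 nm emission intensity with signal-to-noise across three replicate slides.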 The note with it: ConA-A647 binding fluorescence, higher = more signal.
Chain of Concanavalin-A (Canavalia ensiformis) (P02866 whole entry, looked up): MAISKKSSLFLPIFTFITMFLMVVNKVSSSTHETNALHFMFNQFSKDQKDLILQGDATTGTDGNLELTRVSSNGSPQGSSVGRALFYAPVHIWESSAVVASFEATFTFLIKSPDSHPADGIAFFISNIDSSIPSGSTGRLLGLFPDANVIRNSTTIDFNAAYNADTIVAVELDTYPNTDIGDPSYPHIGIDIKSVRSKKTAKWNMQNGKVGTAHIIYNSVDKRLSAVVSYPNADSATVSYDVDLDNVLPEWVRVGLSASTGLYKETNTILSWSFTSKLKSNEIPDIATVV
A short description of test [9]: anti-His antibody binders, primary screen, artefact control for SMM control protein annotation, biochemical, small-molecule microarray, 635 nm fluorescence (AID 1128).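 Also: score merges feature fluorescence with signal-to-noise for each printed compound spot.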 The note with it: anti-His Alexa647 antibody binding, higher = more signal.
Test [10] concerns Human papillomavirus type 1a E7 protein (residues 1-88). Briefly: HPV1a E7 small-molecule binders, primary screen, biochemical, small-molecule microarray, residues 1-88, 635 nm (AID 1129). The settings on record: small-molecule microarray binding, fluorescence 635 nm; higher = more signal.
For test [11], the target named is Focal adhesion kinase 1 (Homo sapiens) (UniProt Q05397). Kind of test: small-molecule microarray binders of FAK, primary screen, biochemical, 635/667 nm fluorescence, BSA, DTT (AID 1130).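 Also: composite of spot emission at 667 nm and signal to noise over triplicate slides.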 The note with it: PTK2 binding, 635 nm fluorescence, higher = more signal.
Chain of Focal adhesion kinase 1 (Homo sapiens) (Q05397 whole entry, looked up): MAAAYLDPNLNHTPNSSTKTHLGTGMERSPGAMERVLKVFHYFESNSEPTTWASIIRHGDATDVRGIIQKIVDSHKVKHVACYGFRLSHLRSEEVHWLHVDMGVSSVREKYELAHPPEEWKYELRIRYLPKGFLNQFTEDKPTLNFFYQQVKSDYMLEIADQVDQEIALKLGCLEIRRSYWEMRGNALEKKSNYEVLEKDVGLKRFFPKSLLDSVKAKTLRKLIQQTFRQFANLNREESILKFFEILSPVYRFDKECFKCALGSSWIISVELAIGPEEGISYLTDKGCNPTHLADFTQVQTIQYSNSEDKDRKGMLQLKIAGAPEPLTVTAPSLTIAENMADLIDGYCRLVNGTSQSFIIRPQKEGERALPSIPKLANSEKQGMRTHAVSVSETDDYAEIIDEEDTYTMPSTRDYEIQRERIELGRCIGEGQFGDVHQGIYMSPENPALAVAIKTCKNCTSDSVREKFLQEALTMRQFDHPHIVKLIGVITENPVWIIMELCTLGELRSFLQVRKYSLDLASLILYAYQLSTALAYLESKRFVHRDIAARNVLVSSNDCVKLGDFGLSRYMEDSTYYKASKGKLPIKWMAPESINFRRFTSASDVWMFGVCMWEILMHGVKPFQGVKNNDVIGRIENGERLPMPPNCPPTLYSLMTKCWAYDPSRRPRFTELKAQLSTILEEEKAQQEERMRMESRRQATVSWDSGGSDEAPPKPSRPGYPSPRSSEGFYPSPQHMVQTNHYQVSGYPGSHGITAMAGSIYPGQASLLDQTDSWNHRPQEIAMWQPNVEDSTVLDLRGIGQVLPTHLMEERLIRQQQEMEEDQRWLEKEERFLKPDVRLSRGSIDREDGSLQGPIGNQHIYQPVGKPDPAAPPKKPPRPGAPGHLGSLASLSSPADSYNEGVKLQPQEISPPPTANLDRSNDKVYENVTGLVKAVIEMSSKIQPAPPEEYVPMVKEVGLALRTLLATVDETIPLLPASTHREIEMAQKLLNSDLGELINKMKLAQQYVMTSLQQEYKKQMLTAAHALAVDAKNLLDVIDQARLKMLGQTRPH
For test [12], the system named is Fibrinogen (Alexa647-labelled). Briefly: fibrinogen binders on compound microarrays, profiling panel, artefact control for SMM control-protein annotation, biochemical, small-molecule microarray, 635/667 nm fluorescence (AID 1131).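 Also: z-score merges 667 nm fluorescence with per-spot signal-to-noise over triplicate slides.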 The note with it: fibrinogen-A647 binding fluorescence, higher = more signal.
Test [13] deals with Follistatin (Homo sapiens) (UniProt P19883). Kind of test: follistatin binders on small-molecule microarrays, primary screen, biochemical, small-molecule microarray, 635/667 nm fluorescence (AID 1132). The note with it: FST binding, 635 nm fluorescence, higher = more signal.
Chain of Follistatin (Homo sapiens) (P19883 whole entry, looked up): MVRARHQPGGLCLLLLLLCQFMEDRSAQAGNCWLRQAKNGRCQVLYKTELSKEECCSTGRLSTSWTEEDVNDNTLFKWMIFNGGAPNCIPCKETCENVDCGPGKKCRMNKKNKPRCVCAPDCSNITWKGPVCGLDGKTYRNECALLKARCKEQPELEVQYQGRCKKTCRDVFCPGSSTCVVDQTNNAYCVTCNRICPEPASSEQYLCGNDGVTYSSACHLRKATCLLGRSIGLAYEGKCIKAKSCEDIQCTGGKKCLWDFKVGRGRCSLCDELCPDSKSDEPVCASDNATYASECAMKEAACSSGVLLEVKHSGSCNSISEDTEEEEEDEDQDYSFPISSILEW
The target of test [14] is Fibroblast growth factor 2 (Homo sapiens) (UniProt P09038). Kind of test: FGF2 binders on small-molecule microarrays, primary screen, biochemical, small-molecule microarray, 635/667 nm fluorescence (AID 1133). The note with it: small-molecule microarray binding, FGF2, fluorescence 635/667; higher = more signal.
Chain of Fibroblast growth factor 2 (Homo sapiens) (P09038 whole entry, looked up): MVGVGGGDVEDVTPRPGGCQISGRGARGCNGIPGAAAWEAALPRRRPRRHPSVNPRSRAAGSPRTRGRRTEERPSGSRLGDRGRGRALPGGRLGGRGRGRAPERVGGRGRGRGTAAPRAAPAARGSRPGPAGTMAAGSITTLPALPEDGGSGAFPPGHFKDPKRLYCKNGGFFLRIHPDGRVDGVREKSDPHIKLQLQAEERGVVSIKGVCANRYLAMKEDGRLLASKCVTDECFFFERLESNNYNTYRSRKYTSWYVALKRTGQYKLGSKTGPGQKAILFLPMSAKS
The nature of test [15]: mitochondrial membrane potential change in A549 cells, profiling panel, cell-based, JC-1 fluorescence, basal, 24 h, 100 nL (AID 1138).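 Also: A549 lung adenocarcinoma cells under basal conditions with no added stimulus; test concentration not given here.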 The settings on record: higher = more signal.
The test system of a further test is Lefty1. Briefly: Lefty1 binders on small-molecule microarrays, primary screen, biochemical, small-molecule microarray, 635/667 nm fluorescence (AID 1139). The note with it: small-molecule microarray binding, fluorescence 635/667; higher = more signal.
Test [16] has as its system wheat germ agglutinin (Triticum aestivum), Alexa647-labelled. Briefly: wheat germ agglutinin binders on compound microarrays, profiling panel, artefact control for SMM control-protein annotation, biochemical, small-molecule microarray, 635/667 nm fluorescence (AID 1140).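 Also: score merges 667 nm feature emission with signal to noise over triplicate slides.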 The settings on record: WGA-A647 binding, 635 nm fluorescence, higher = more signal.
The target of test [17] is Luciferin 4-monooxygenase (Photinus pyralis) (UniProt P08659). Briefly: firefly luciferase enzyme inhibitors, primary screen, biochemical, luminescence, purified enzyme, 2006 set (AID 1141).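 Also: cell-free assay with purified firefly luciferase at 100 ng per well in PBS; test concentration not given here.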 The settings on record: SteadyGlo luminescence, 30 min, higher = more signal, called active from +8 up or from −8 down.
Chain of Luciferin 4-monooxygenase (Photinus pyralis) (P08659 whole entry, looked up): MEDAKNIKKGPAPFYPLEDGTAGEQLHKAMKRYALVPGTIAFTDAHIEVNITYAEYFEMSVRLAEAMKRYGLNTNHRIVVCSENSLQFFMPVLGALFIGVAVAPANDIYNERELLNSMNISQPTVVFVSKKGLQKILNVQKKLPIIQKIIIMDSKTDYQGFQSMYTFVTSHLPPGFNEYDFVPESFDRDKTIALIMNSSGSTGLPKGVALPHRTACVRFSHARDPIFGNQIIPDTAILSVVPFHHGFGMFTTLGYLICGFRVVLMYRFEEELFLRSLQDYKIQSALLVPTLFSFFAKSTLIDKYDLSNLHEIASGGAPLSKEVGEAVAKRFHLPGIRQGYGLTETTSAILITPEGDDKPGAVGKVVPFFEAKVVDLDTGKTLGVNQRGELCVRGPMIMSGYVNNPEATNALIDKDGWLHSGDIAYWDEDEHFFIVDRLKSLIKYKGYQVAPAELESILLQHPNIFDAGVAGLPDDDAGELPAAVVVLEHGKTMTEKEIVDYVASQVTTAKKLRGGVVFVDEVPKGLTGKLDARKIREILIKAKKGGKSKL

Structures are written as SMILES. The source made the active and inactive calls.

Chain of Albumin (Bos taurus) (P02769 whole entry, looked up): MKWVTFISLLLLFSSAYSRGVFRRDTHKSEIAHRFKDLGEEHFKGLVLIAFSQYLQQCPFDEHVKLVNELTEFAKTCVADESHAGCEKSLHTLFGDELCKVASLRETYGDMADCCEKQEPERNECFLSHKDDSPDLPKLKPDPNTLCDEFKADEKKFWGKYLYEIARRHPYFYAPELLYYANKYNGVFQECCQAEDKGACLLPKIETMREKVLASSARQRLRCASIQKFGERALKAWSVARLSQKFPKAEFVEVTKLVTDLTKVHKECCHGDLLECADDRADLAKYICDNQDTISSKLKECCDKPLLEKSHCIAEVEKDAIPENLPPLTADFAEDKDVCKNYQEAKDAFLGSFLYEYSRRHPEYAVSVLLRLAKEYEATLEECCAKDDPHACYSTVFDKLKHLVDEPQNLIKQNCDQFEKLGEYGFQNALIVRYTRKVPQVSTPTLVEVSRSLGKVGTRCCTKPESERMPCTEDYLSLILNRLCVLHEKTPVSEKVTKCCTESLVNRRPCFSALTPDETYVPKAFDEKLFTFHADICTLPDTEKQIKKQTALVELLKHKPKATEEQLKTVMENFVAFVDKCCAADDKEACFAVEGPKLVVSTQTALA

In the case of `COCCOC(=O)N1C(=O)[C@@]2(c3cc(C#Cc4ccc(OC)cc4)ccc31)[C@H](c1ccccc1OCCO)N1[C@H](c3ccccc3)[C@H](c3ccccc3)OC(=O)[C@H]1[C@@H]2C(=O)N1CCCCCCC1`, the composite z-score was 0.164 in the test with Albumin (Bos taurus); 1.81 in [2]; 0.956 in test [3]; 0.934 in test [4]; 2.08 in [5]; 0.512 in [6]. For the same compound, the composite z-score in the test with Sam68 (KHDRBS1) stood at 0.484; in [7] it was 1.43; in test [8] it was 0.908; in [9], 0.623; in test [10], 1.2; in [11] it was 0.701. The composite z-score in [12] was -0.183; in test [13] it was 1.51; in test [14] it was 1.73; in the test with Lefty1, 1.23; in [16] it was 1.33. Moreover, in test [1], the composite Z-score is 6.24 (inactive). For the same compound, the z-score in test [15] was -0.775; in test [17], -0.246 (inactive).

Take `C[C@H]1NC(=O)[C@@]23C(=O)N[C@@H](Cc4ccccc4)C2[C@H](C)[C@@]2(C)O[C@H]2C3/C=C/C/C=C\CNC(=O)[C@H](Cc2ccccc2)NC1=O` (stereo not given in full): the composite z-score with Albumin (Bos taurus) is -0.474; in test [2], -0.145; in test [3], -0.127; in test [4] it was 0.281; in [5], 0.205; in test [6], 0.0898. In addition, the composite z-score in the test with Sam68 (KHDRBS1) was 0.127; in test [7], 0.636; in test [8], 0.501; in test [9], 0.624; in test [10], -0.0861; in test [11], -0.219. In addition, the composite z-score in test [12] amounted to 0.617; in [13], 0.884; in test [14], 0.811; in the test on Lefty1, 0.942; in test [16], 0.404. In addition, in test [1], the composite Z-score is -0.721 (inactive). In addition, the z-score in test [15] is -0.0755; in test [17] it was -0.203 (inactive).

On to `COC(=O)[C@@]1(Cc2ccc(F)cc2)[C@H]2c3cc(C(=O)N(C)C)n(Cc4cc(F)cc5c4OCOC5)c3C[C@H]2CN1C(=O)c1ccccc1`, for which the composite z-score with Albumin (Bos taurus) came out at 1.07; in [2], 0.24; in test [3], 0.105; in test [4] it was 0.376; in [5] it was 2.97; in test [6], 0.271. Besides, the composite z-score in the test on Sam68 (KHDRBS1) was 1.33; in [7], -0.535; in [8], 1.04; in test [9] it was 1.06; in test [10], 1.19; in test [11], 1.5. The composite z-score in test [12] is 1; in test [13], 1.04; in test [14] it was -0.0284; in the test with Lefty1, 0.444; in test [16], 1.06. For the same compound, the composite Z-score in [1] is -0.199 (inactive). For the same compound, the z-score in test [15] was -0.915; in test [17] it was -0.724 (inactive).

As to `O=C(NCC(F)(F)F)[C@@H]1c2ccccc2C(=O)N(Cc2ccccc2C(F)(F)F)[C@H]1c1ccc(CO)cc1`, the composite z-score in the test with Albumin (Bos taurus) was 0.0104; in [2] it was -0.0824; in [3], 0.0667; in test [4] it was 0.758; in test [5] it was 0.891; in test [6], 0.234. In addition, the composite z-score in the test on Sam68 (KHDRBS1) was 0.163; in test [7], -0.572; in test [8], -0.104; in [9], 0.219; in test [10], -0.479; in test [11], -0.335. Further, the composite z-score was -1.14 in test [12]; 0.706 in [13]; 0.548 in test [14]; -0.569 with Lefty1; -0.885 in test [16]. For the same compound, the composite Z-score in test [1] is 1.89 (inactive). The z-score is 0.0955 in test [15] and 0.461 (inactive) in test [17].

Take `CCOC(=O)C[C@H]1[C@H](OC(=O)c2cc3ccccc3oc2=O)[C@@H](NC(=O)c2ccc(-c3ccccc3)cc2)c2cc(OCCCO)ccc2N1C(=O)c1ccc2ccccc2n1`: the composite z-score with Albumin (Bos taurus) is 0.111; in [2], 0.0864; in [3], -0.147; in test [4], 0.4; in [5] it was 0.837; in [6], 0.205. For the same compound, the composite z-score in the test with Sam68 (KHDRBS1) was 1.32; in test [7], 0.492; in test [8], 0.708; in [9] it was 1.04; in test [10], 1.15; in [11], 0.553. Besides, the composite z-score in test [12] is 0.458; in test [13], 1.11; in test [14] it was 0.485; with Lefty1, 0.964; in test [16] it was 0.543. For the same compound, in test [1], the composite Z-score was 0.6 (inactive). Moreover, the z-score in test [15] is -0.408; in test [17] it was 0.778 (inactive).

Regarding `CCCC[C@@H]1C[C@H]1[C@@H](NC(=O)c1ccccc1)c1ccc(C(F)(F)F)cc1`, the composite z-score is -0.0844 with Albumin (Bos taurus); 0.0562 in test [2]; -0.0698 in test [3]; 0.009 in [4]; -0.511 in [5]; -0.134 in test [6]. For the same compound, the composite z-score is -1.5 with Sam68 (KHDRBS1); -1.15 in test [7]; -0.917 in [8]; 0.581 in test [9]; -0.551 in [10]; -0.0796 in [11]. In addition, the composite z-score in test [12] was -2.43; in test [13] it was -1; in [14] it was -1.19; in the test on Lefty1 it was -0.549; in test [16] it was -0.331. Besides, the composite Z-score in test [1] is -0.157 (inactive). Also, the z-score is -0.0527 in test [15] and 0.286 (inactive) in [17].

Turning to `O=C(NCC(F)(F)F)[C@@H]1c2ccccc2C(=O)N(Cc2ccc(OC(F)(F)F)cc2)[C@H]1c1ccc(CO)cc1`, the composite z-score was 0.0667 with Albumin (Bos taurus); -0.0647 in test [2]; -0.14 in test [3]; 0.65 in test [4]; 0.96 in [5]; 0.203 in test [6]. For the same compound, the composite z-score is 0.761 with Sam68 (KHDRBS1); -0.374 in test [7]; 0.711 in test [8]; 0.191 in test [9]; -0.0826 in test [10]; 0.518 in test [11]. For the same compound, the composite z-score in test [12] is -0.344; in test [13], 1.02; in test [14], 0.45; in the test on Lefty1 it was 0.713; in test [16], 0.444. The composite Z-score in [1] was -0.348 (inactive). Besides, the figures for the z-score in test [15] and in [17] were 0.845 and 1.36 (inactive), respectively.

Consider `CCOC(=O)C1=CC[C@@H](c2ccc(OCc3ccccc3)c(OC)c2)N(S(=O)(=O)c2ccc(C)cc2)[C@H]1c1ccc(SC)cc1`, for which the composite z-score with Albumin (Bos taurus) came to 0.783; in [2] it was 0.386; in test [3], 0.202; in test [4], 0.625; in test [5], 2.53; in test [6] it was 0.157. In addition, the composite z-score in the test with Sam68 (KHDRBS1) came to 1.31; in test [7] it was 0.525; in test [8], 0.806; in test [9], 1.44; in [10], 1.24; in test [11] it was 0.398. In addition, the composite z-score in test [12] worked out at 0.715; in test [13] it was 0.761; in test [14], 0.159; with Lefty1, 0.542; in test [16], 0.71. In test [1], the composite Z-score is 0.207 (inactive). Further, the values for the z-score in test [15] and in test [17] were -0.219 and 0.107 (inactive), respectively.
